Data reported in the supplement of paper PMC11732987, “Enantioselective OTUD7B fragment discovery through chemoproteomics screening and high-throughput optimisation” (Communications Chemistry, 2025).

Key:
Test in all cases: log2 ratio of Biotin-Ahx-Ub-VS probe labelling (fragment/DMSO); higher = less target engagement (more negative = stronger competition), active = hit call of the paper (q ≤ 0.05, log2 ratio ≤ -1)
Settings in all cases: compound concentration: 200 uM; treatment time: 3 h
USP42 = target: T1, USP42 (UniProt Q9H9J4)
T1 sequence (whole entry): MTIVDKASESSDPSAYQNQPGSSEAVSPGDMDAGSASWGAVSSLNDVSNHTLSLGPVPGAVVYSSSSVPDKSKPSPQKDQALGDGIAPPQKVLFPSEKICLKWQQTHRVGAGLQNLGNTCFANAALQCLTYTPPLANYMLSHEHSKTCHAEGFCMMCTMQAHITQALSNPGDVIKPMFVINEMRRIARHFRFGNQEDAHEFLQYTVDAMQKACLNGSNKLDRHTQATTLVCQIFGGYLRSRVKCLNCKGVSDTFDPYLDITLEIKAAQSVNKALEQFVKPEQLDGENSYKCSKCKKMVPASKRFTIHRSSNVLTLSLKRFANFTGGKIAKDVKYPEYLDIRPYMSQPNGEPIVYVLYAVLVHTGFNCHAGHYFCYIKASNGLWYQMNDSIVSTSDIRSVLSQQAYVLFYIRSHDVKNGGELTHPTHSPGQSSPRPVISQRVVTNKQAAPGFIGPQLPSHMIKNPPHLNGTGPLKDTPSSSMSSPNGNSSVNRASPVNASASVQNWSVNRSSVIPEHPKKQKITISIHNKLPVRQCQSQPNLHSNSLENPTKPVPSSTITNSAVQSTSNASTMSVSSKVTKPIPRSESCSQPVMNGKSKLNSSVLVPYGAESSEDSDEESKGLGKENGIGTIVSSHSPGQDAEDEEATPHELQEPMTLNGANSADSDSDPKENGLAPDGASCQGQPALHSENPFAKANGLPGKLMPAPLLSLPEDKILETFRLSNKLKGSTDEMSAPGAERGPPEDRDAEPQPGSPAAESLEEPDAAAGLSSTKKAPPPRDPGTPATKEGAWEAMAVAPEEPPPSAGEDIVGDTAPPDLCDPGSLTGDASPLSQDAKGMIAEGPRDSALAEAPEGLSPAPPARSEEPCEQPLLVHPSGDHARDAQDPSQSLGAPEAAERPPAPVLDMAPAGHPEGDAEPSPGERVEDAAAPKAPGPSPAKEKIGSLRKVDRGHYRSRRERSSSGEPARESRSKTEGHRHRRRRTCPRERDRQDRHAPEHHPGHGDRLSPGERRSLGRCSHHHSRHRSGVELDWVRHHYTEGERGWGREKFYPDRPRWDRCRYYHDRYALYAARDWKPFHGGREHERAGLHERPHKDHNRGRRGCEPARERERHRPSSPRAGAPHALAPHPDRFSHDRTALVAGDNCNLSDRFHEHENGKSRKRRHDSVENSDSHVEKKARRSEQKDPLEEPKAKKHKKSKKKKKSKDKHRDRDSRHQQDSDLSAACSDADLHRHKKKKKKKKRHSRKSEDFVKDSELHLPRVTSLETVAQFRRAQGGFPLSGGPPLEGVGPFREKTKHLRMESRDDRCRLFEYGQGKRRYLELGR
Summary of the method: (§1)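 The table lists average log2 ratios of fragment over vehicle, from an unpaired t-test on global-median-normalised Spectronaut label-free quantities. Proteins with ≥2 unique peptides were used. Samples were HEK293T lysate (495 µg) treated in triplicate with fragment at 200 µM or vehicle for 3 h, then with Biotin-Ahx-Ub-VS (0.5 µM final) for 1 h, with labelled DUBs NeutrAvidin-enriched and run by diaPASEF LC-MS/MS.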

USP46 = USP46 (UniProt P62068)
USP46, sequence (P62068 whole entry): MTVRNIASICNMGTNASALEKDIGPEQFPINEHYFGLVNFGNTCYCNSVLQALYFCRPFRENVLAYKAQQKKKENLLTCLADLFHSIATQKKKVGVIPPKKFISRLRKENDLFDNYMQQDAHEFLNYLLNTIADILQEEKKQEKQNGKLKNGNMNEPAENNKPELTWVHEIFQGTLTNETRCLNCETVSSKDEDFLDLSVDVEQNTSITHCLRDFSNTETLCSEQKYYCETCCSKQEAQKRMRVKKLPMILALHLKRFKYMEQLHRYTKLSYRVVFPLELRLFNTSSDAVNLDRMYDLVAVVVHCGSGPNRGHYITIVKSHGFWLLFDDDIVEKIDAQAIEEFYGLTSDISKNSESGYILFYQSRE
Summary of the method: as §1

USP47 = target: T2, USP47 (UniProt Q96K76)
T2 sequence (whole entry): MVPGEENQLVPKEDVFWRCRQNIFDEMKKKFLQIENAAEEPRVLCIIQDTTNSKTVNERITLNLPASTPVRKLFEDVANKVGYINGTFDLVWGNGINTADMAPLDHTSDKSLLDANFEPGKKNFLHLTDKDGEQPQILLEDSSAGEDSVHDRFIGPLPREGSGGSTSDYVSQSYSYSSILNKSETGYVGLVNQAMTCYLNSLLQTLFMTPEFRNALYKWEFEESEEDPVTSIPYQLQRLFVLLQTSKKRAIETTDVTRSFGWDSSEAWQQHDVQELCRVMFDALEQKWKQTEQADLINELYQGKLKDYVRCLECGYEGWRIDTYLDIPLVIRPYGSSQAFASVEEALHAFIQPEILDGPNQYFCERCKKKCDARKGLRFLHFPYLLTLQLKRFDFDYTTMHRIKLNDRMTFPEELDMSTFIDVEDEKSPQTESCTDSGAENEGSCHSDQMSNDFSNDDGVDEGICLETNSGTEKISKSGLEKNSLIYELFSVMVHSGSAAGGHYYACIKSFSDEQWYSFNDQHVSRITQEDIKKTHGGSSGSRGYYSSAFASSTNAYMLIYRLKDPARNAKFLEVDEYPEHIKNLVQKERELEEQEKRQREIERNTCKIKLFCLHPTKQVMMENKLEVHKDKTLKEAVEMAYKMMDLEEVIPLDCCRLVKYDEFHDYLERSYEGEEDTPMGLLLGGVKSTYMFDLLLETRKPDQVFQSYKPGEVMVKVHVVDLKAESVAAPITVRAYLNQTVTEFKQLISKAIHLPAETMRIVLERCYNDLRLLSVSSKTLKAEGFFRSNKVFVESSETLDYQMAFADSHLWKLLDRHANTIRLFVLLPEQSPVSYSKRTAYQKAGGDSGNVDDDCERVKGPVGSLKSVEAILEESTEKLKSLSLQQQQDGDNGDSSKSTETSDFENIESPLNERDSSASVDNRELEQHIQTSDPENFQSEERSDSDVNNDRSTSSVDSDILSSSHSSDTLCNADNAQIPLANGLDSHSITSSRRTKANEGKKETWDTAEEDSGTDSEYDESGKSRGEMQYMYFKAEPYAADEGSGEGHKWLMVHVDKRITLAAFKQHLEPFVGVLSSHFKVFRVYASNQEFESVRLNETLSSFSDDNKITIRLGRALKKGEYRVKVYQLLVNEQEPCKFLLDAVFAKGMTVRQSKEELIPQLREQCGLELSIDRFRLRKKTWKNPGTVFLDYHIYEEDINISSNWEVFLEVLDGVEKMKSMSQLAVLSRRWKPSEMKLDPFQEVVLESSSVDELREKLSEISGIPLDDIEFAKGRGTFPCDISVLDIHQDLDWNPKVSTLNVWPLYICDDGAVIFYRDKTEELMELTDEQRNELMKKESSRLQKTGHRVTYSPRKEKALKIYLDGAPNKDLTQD
Summary of the method: as §1

USP48 = target: T3, USP48 (UniProt Q86UV5)
T3 sequence (whole entry): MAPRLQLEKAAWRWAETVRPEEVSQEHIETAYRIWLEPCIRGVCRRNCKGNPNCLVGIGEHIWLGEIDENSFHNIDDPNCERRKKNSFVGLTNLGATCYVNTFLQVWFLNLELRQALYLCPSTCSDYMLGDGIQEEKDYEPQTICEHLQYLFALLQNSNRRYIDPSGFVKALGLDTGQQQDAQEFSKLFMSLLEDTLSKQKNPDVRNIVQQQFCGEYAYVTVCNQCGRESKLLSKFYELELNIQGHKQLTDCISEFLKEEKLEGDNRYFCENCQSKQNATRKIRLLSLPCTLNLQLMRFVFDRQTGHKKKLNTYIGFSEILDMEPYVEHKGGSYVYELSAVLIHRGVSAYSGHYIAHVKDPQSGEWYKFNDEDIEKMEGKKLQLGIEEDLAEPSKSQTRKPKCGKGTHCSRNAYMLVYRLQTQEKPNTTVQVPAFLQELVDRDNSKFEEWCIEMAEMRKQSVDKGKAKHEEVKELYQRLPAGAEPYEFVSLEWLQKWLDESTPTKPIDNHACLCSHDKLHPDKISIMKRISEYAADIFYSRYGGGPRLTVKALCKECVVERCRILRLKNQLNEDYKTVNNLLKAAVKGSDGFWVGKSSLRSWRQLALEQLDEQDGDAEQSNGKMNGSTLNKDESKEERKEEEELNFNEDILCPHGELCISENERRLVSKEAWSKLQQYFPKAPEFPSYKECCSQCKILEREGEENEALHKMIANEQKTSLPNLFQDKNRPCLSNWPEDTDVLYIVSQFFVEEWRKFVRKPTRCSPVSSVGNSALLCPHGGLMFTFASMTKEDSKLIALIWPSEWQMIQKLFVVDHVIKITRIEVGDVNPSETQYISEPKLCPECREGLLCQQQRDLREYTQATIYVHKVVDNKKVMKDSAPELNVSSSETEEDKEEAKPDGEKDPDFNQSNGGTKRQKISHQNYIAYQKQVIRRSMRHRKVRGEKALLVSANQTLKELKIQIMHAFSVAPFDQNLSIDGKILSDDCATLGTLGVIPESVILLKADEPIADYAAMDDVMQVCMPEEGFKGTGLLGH
Summary of the method: as §1

USP5 = target: T4, USP5 (UniProt P45974)
T4 sequence (whole entry): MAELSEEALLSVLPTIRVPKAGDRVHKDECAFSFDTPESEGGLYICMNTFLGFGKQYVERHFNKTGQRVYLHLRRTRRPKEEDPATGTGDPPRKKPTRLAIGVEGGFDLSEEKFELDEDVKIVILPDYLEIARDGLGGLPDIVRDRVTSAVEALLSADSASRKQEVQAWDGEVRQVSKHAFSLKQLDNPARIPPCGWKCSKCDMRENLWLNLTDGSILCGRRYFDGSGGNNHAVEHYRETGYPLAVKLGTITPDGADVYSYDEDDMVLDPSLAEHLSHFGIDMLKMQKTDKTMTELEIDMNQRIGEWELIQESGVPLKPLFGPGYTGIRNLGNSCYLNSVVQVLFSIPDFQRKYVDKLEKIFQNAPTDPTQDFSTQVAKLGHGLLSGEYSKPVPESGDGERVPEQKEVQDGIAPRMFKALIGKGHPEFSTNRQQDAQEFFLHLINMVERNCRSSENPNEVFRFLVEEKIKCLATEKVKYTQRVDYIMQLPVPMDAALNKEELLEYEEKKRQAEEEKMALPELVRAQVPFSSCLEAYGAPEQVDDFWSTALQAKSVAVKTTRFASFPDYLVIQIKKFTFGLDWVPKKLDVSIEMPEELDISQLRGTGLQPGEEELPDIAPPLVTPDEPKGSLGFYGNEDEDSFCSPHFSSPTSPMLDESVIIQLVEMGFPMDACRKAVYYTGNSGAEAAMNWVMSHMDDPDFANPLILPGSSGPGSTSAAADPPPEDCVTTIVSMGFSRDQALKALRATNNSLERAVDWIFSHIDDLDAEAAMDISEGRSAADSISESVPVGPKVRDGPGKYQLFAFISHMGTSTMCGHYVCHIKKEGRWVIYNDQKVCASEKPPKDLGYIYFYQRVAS
Summary of the method: as §1

USP54 = USP54 (UniProt Q70EL1)
USP54, sequence (Q70EL1 whole entry): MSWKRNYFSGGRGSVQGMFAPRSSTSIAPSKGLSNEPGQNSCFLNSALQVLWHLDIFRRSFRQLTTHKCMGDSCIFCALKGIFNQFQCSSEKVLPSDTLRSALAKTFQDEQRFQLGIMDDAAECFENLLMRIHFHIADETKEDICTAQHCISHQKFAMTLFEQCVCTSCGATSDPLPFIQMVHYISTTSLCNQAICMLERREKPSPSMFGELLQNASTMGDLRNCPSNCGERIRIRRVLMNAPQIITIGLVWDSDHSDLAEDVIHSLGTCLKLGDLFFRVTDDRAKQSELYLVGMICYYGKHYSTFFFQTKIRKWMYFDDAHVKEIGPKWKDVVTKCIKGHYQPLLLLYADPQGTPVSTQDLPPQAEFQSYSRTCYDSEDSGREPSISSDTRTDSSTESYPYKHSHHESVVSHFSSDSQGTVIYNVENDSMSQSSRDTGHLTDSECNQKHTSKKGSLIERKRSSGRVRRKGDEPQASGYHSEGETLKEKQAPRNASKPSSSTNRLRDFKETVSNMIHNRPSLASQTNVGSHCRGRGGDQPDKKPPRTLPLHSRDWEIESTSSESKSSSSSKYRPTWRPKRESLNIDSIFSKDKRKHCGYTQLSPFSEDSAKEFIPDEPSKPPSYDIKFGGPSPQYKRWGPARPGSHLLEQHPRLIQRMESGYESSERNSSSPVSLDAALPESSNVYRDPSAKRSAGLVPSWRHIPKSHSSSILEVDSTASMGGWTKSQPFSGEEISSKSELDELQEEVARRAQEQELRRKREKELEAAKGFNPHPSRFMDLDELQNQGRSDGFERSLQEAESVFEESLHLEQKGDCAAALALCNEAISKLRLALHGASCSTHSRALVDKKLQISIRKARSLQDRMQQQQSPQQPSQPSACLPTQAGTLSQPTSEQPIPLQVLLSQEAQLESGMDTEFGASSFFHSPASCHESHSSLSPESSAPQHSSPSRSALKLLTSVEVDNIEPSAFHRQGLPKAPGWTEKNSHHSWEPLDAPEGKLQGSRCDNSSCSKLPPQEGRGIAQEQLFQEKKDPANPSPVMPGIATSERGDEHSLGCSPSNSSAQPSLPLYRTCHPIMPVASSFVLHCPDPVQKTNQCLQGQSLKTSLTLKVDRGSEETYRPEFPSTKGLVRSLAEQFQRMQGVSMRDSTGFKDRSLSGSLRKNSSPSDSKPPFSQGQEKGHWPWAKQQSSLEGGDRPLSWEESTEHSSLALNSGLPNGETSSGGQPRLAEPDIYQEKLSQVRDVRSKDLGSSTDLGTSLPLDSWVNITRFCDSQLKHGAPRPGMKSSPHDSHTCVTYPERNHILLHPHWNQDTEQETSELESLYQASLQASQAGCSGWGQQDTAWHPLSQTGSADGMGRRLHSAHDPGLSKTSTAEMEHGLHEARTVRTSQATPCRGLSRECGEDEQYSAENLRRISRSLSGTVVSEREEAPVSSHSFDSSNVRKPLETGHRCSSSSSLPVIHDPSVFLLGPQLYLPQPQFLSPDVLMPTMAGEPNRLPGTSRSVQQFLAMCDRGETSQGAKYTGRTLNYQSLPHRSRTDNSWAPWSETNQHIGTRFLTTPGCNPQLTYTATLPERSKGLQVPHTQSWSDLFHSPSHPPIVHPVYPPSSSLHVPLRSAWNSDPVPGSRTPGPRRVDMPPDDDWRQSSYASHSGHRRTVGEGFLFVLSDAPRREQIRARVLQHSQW
Summary of the method: as §1

USP7 = USP7 (UniProt Q93009)
Summary of the method: as §1

USP8 = target: T5, USP8 (UniProt P40818)
T5 sequence (whole entry): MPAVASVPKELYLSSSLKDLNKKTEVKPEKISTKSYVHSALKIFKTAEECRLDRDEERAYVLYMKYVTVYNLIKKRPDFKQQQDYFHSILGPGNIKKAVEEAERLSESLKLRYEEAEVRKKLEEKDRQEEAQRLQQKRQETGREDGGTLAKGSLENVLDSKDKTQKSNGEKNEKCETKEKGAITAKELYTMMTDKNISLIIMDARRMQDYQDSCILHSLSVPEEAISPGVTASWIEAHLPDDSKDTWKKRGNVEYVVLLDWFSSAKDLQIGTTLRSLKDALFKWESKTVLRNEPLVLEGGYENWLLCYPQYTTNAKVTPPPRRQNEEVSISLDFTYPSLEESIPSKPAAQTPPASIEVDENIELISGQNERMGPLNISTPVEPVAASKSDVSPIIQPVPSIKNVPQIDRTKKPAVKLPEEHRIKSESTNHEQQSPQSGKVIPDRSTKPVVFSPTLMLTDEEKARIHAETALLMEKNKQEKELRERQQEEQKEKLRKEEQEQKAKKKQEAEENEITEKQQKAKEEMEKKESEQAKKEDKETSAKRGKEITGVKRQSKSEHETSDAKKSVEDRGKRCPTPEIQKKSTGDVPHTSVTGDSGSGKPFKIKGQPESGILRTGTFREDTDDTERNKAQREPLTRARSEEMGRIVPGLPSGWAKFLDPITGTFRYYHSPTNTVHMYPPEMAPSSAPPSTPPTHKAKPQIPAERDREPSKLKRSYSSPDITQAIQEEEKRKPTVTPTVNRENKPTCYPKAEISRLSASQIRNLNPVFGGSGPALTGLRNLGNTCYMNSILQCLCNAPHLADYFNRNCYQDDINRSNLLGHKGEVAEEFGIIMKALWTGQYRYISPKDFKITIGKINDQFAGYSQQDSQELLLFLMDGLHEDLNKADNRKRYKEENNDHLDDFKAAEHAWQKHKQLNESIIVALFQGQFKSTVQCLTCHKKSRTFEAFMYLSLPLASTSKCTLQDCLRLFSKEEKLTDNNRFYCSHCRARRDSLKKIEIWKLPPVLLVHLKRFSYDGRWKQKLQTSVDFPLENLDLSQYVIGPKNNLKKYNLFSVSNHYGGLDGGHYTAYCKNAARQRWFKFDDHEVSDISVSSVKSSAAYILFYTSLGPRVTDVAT
Summary of the method: as §1

USP9X = USP9X (UniProt Q93008)
USP9X, sequence (Q93008 whole entry): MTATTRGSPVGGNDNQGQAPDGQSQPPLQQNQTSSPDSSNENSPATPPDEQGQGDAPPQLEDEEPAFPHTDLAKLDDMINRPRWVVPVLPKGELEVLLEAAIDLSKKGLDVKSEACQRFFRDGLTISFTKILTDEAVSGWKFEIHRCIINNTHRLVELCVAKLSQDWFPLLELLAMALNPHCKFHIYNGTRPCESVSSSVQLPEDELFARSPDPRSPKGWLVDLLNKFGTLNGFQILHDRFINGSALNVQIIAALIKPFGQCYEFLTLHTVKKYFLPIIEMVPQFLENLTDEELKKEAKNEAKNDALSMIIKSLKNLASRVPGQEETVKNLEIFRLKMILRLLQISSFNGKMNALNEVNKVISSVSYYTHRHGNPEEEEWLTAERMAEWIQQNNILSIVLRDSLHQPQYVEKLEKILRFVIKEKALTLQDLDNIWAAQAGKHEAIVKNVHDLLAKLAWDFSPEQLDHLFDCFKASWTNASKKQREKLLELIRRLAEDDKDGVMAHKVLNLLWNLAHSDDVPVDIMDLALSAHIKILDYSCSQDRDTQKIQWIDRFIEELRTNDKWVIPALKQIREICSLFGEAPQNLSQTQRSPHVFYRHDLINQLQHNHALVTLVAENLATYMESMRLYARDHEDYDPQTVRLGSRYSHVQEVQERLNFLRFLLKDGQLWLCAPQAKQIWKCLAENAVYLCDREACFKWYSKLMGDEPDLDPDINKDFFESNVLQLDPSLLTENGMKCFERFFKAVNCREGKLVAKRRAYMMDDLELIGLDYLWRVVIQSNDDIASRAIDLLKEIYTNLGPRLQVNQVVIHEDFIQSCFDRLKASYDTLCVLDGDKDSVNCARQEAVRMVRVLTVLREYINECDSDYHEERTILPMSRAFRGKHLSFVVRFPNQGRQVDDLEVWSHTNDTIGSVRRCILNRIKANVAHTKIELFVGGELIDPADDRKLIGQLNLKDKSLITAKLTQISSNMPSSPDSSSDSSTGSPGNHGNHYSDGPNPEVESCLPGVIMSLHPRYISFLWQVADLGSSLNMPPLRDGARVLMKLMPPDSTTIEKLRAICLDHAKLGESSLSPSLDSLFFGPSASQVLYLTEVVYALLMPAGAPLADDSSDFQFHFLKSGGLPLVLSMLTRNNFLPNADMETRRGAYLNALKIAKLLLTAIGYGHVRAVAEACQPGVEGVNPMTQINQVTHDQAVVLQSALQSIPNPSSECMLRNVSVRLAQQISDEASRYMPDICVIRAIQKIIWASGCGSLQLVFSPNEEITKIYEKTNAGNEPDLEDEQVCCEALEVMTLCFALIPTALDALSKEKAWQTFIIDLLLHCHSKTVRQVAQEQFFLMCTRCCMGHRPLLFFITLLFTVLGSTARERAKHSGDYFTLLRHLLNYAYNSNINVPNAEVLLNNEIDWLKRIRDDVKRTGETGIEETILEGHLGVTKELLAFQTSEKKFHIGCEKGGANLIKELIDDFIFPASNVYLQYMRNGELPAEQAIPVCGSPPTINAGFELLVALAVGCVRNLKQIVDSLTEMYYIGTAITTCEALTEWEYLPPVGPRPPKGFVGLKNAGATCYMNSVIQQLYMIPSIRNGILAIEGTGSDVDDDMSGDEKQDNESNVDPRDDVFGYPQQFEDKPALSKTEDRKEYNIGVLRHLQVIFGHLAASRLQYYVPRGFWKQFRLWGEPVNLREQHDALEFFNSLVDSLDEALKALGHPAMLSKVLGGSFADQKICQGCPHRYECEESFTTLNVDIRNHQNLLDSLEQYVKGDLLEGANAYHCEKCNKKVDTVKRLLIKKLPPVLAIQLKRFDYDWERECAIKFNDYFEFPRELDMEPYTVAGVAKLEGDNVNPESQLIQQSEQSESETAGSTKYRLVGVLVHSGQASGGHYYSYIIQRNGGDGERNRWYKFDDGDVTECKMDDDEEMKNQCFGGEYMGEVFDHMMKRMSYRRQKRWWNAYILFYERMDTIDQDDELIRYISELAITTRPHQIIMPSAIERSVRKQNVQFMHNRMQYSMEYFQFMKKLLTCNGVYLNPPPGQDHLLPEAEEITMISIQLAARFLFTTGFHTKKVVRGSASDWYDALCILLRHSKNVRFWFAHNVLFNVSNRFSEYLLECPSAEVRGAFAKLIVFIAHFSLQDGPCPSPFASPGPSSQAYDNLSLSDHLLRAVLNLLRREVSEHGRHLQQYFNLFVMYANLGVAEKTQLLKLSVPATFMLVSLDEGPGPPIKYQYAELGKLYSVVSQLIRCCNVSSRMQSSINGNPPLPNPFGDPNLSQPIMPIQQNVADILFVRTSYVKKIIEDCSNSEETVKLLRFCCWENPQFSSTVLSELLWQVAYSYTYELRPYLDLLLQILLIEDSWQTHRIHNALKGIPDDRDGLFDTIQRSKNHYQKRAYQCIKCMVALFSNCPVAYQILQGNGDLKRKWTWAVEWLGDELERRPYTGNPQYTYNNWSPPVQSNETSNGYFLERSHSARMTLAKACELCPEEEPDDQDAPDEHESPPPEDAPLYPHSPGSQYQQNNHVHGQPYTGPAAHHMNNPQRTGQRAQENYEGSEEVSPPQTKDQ
Summary of the method: as §1

UniProt O00487 = target: UniProt O00487
UniProt O00487, sequence (O00487 whole entry): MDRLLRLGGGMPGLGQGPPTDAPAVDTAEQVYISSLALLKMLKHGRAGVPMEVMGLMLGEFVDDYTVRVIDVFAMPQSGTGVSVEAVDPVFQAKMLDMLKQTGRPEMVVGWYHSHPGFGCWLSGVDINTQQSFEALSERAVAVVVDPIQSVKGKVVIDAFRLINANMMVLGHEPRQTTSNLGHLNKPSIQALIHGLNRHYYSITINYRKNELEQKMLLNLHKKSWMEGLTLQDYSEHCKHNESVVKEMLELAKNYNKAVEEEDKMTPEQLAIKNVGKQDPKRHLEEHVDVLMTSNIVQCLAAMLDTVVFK
Summary of the method: as §1

Measured: log2 ratio of Biotin-Ahx-Ub-VS probe labelling

O=C(CCl)N1CCc2nc[nH]c2C1c1ccc(Cl)cc1 (stereo not given)
active: USP48 -1.05 | USP7 -1.31
inactive: USP42 -0.0471 | USP46 -0.363 | USP47 -0.614 | USP5 -0.146 | USP54 0.015 | USP8 0.126 | USP9X -0.619 | UniProt O00487 0.0187
